Legend:
Experiment in all cases: growth AUC relative to DMSO control (median of replicates) (fraction); higher = more growth (less inhibition), active = hit call of the paper
Settings in all cases: 20 µM; 24 h;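 active = AUC reduced over 20% with Padj below 0.05 in at least 2 of 3 replicates; inactive = otherwise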
Akkermansia muciniphila = tested on: Akkermansia muciniphila
How it was run: (§1)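 Area under the growth curve was normalised to the plate median of solvent-only wells, or to row and column medians on the industrial chemical plate. Growth curves came from anaerobic gut bacterial monocultures in mGAM at 37 °C, seeded at OD600 0.05 with 20 µM compound (1% DMSO), and read at OD600 hourly for 24 h with the minimum OD set to 0. The value is the median of three biological replicates grown on separate days.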

Bacteroides caccae = tested on: Bacteroides caccae
How it was run: as §1

Bacteroides clarus = tested on: Bacteroides clarus
How it was run: as §1

Bacteroides dorei = tested on: Bacteroides dorei
How it was run: as §1

Bacteroides stercoris = tested on: Bacteroides stercoris
How it was run: as §1

[1] = tested on: Bacteroides thetaiotaomicron
How it was run: as §1

Bacteroides uniformis = tested on: Bacteroides uniformis
How it was run: as §1

[2] = tested on: Bifidobacterium longum subsp. longum
How it was run: as §1

Clostridium difficile = tested on: Clostridium difficile
How it was run: as §1

Collinsella aerofaciens = tested on: Collinsella aerofaciens
How it was run: as §1

Measured: growth AUC

Cc1ccc2c(c1)[C@H](Nc1nc(N)nc(C(C)F)n1)[C@@H](C)C2 (stereo not given in full)
inactive: Akkermansia muciniphila 0.985 | Bacteroides caccae 1 | Bacteroides clarus 0.969 | Bacteroides dorei 0.989 | Bacteroides stercoris 1.08 | [1] 0.975 | Bacteroides uniformis 0.948 | [2] 1.03 | Clostridium difficile 0.998 | Collinsella aerofaciens 1.01

O=[N+]([O-])c1ccc(Oc2c(Cl)cc(Cl)cc2Cl)cc1
inactive: Akkermansia muciniphila 0.832 | Bacteroides caccae 1.02 | Bacteroides clarus 0.907 | Bacteroides dorei 1.01 | Bacteroides stercoris 1.07 | [1] 0.971 | Bacteroides uniformis 0.914 | [2] 0.985 | Clostridium difficile 1.02 | Collinsella aerofaciens 0.935

CCN(CC)C(=O)c1cccc(C)c1
inactive: Akkermansia muciniphila 1.03 | Bacteroides caccae 0.985 | Bacteroides clarus 1.03 | Bacteroides dorei 1.05 | Bacteroides stercoris 1.05 | [1] 0.975 | Bacteroides uniformis 0.998 | [2] 1.02 | Clostridium difficile 0.982 | Collinsella aerofaciens 0.952

COc1nc(C)nc(NC(=O)NS(=O)(=O)c2ccccc2OCCCl)n1
inactive: Akkermansia muciniphila 1.06 | Bacteroides caccae 1.09 | Bacteroides clarus 1.01 | Bacteroides dorei 1.02 | Bacteroides stercoris 1.02 | [1] 0.985 | Bacteroides uniformis 1.01 | [2] 1 | Clostridium difficile 0.998 | Collinsella aerofaciens 0.993

CCN(CC)C(=O)SCc1ccccc1Cl
inactive: Akkermansia muciniphila 0.931 | Bacteroides caccae 1.02 | Bacteroides clarus 0.985 | Bacteroides dorei 1 | Bacteroides stercoris 1.01 | [1] 0.983 | Bacteroides uniformis 0.957 | [2] 0.965 | Clostridium difficile 0.996 | Collinsella aerofaciens 1.01

O=S(Cc1ccc(Cl)cc1)c1ccc(Cl)cc1 (stereo not given)
inactive: Akkermansia muciniphila 0.934 | Bacteroides caccae 0.961 | Bacteroides clarus 0.978 | Bacteroides dorei 0.986 | Bacteroides stercoris 0.964 | [1] 0.946 | Bacteroides uniformis 0.983 | [2] 1.05 | Clostridium difficile 0.977 | Collinsella aerofaciens 0.972

CCOC(=O)c1ccc(O)cc1
inactive: Akkermansia muciniphila 1.17 | Bacteroides caccae 0.967 | Bacteroides clarus 1.01 | Bacteroides dorei 0.842 | Bacteroides stercoris 0.993 | [1] 0.991 | Bacteroides uniformis 1 | [2] 1.02 | Clostridium difficile 1.01 | Collinsella aerofaciens 1

Cc1cccc(C)c1N(C(=O)CCl)C1CCOC1=O (stereo not given)
active: [1] 0.647
inactive: Akkermansia muciniphila 1.05 | Bacteroides caccae 0.802 | Bacteroides clarus 0.993 | Bacteroides dorei 0.971 | Bacteroides stercoris 1.1 | Bacteroides uniformis 0.894 | [2] 1.04 | Clostridium difficile 0.966 | Collinsella aerofaciens 0.959

COC(=O)Cc1cccc2ccccc12
inactive: Akkermansia muciniphila 1.01 | Bacteroides caccae 1.01 | Bacteroides clarus 0.989 | Bacteroides dorei 0.965 | Bacteroides stercoris 1.07 | [1] 0.995 | Bacteroides uniformis 1 | [2] 1.02 | Clostridium difficile 1.01 | Collinsella aerofaciens 0.96

CCC(C)Nc1nc(N)nc(Cl)n1 (stereo not given)
inactive: Akkermansia muciniphila 1.09 | Bacteroides caccae 0.906 | Bacteroides clarus 0.995 | Bacteroides dorei 1.02 | Bacteroides stercoris 1.16 | [1] 1.01 | Bacteroides uniformis 0.949 | [2] 1.03 | Clostridium difficile 0.974 | Collinsella aerofaciens 1.01

CCc1ccc(C(c2ccc(CC)cc2)C(Cl)Cl)cc1
inactive: Akkermansia muciniphila 0.859 | Bacteroides caccae 0.912 | Bacteroides clarus 0.952 | Bacteroides dorei 1.02 | Bacteroides stercoris 0.931 | [1] 0.977 | Bacteroides uniformis 1.02 | [2] 0.972 | Clostridium difficile 1.03 | Collinsella aerofaciens 0.901

COC(=O)c1c(Cl)ccc(Cl)c1OC
inactive: Akkermansia muciniphila 1.02 | Bacteroides caccae 1 | Bacteroides clarus 1.01 | Bacteroides dorei 1.04 | Bacteroides stercoris 0.942 | [1] 1.02 | Bacteroides uniformis 1 | [2] 1.04 | Clostridium difficile 1.04 | Collinsella aerofaciens 1.04

CN(C)C(=O)SCCCCOc1ccccc1
inactive: Akkermansia muciniphila 0.993 | Bacteroides caccae 0.957 | Bacteroides clarus 0.967 | Bacteroides dorei 0.99 | Bacteroides stercoris 0.915 | [1] 0.973 | Bacteroides uniformis 0.992 | [2] 0.984 | Clostridium difficile 0.983 | Collinsella aerofaciens 0.993

ClC(COCC(Cl)C(Cl)(Cl)Cl)C(Cl)(Cl)Cl (stereo not given)
inactive: Akkermansia muciniphila 0.875 | Bacteroides caccae 0.969 | Bacteroides clarus 0.942 | Bacteroides dorei 1.01 | Bacteroides stercoris 0.952 | [1] 0.91 | Bacteroides uniformis 0.918 | [2] 0.967 | Clostridium difficile 1.02 | Collinsella aerofaciens 1.05

NC(=O)C1CO1 (stereo not given)
inactive: Bacteroides caccae 0.982 | Bacteroides clarus 0.971 | Bacteroides dorei 0.864 | [1] 0.972 | Bacteroides uniformis 0.912 | [2] 0.929 | Clostridium difficile 1.01 | Collinsella aerofaciens 0.933
active: Akkermansia muciniphila 0.657 | Bacteroides stercoris 0.586

CCOc1ccc(C2(C(=O)OC(C#N)c3cccc(Oc4ccccc4)c3)CC2(Cl)Cl)cc1 (stereo not given)
inactive: Akkermansia muciniphila 1.08 | Bacteroides caccae 0.968 | Bacteroides clarus 1.02 | Bacteroides dorei 0.94 | Bacteroides stercoris 1.04 | [1] 0.993 | Bacteroides uniformis 0.957 | [2] 0.911 | Clostridium difficile 1.01 | Collinsella aerofaciens 0.982

COc1nc(N)nc(NC(C)(C)C)n1
inactive: Akkermansia muciniphila 1.01 | Bacteroides caccae 0.996 | Bacteroides clarus 0.965 | Bacteroides dorei 1.03 | Bacteroides stercoris 0.967 | [1] 1.01 | Bacteroides uniformis 1 | [2] 1.01 | Clostridium difficile 0.98 | Collinsella aerofaciens 0.959

NC1=C(Cl)C(=O)c2ccccc2C1=O
inactive: Akkermansia muciniphila 0.886 | Bacteroides caccae 1.12 | Bacteroides dorei 0.965 | Bacteroides stercoris 0.83 | [1] 0.906 | Bacteroides uniformis 0.88 | [2] 0.887 | Clostridium difficile 0.938 | Collinsella aerofaciens 1.01
active: Bacteroides clarus 0.716

COC(=O)C(C)Oc1ccc(Oc2ccc(C(F)(F)F)cn2)cc1 (stereo not given)
inactive: Akkermansia muciniphila 1.14 | Bacteroides caccae 0.979 | Bacteroides clarus 0.992 | Bacteroides dorei 0.948 | Bacteroides stercoris 1.23 | [1] 0.965 | Bacteroides uniformis 0.968 | [2] 1.02 | Clostridium difficile 1.01 | Collinsella aerofaciens 0.979

CCN(Cc1c(F)cccc1Cl)c1c([N+](=O)[O-])cc(C(F)(F)F)cc1[N+](=O)[O-]
inactive: Akkermansia muciniphila 0.852 | Bacteroides caccae 0.822 | Bacteroides clarus 0.831 | Bacteroides dorei 1.02 | [1] 0.934 | Bacteroides uniformis 1.03 | [2] 0.909 | Clostridium difficile 0.99 | Collinsella aerofaciens 0.829
active: Bacteroides stercoris 0.27

CC(C)N(C(=O)CS(=O)(=O)[O-])c1ccc(F)cc1.[Na+]
inactive: Akkermansia muciniphila 0.977 | Bacteroides caccae 1.02 | Bacteroides clarus 0.979 | Bacteroides dorei 0.984 | Bacteroides stercoris 0.966 | [1] 0.948 | Bacteroides uniformis 1.04 | [2] 0.944 | Clostridium difficile 1.05 | Collinsella aerofaciens 0.957

Nc1ccc(S(=O)(=O)Nc2nccs2)cc1
inactive: Akkermansia muciniphila 0.9 | Bacteroides caccae 1.03 | Bacteroides clarus 0.992 | Bacteroides dorei 0.943 | Bacteroides stercoris 0.985 | [1] 0.978 | Bacteroides uniformis 1.02 | [2] 0.998 | Clostridium difficile 0.98 | Collinsella aerofaciens 0.978

CCOC(=O)C1CC(=O)C(=C(O)C2CC2)C(=O)C1 (stereo not given)
inactive: Akkermansia muciniphila 1.01 | Bacteroides caccae 1.03 | Bacteroides clarus 0.965 | Bacteroides dorei 0.979 | Bacteroides stercoris 0.982 | [1] 1 | Bacteroides uniformis 0.972 | [2] 1.03 | Clostridium difficile 1.01 | Collinsella aerofaciens 0.986

CN(C)C(=O)c1cccnc1S(N)(=O)=O
inactive: Akkermansia muciniphila 1.05 | Bacteroides caccae 1.01 | Bacteroides clarus 1.04 | Bacteroides dorei 1.03 | Bacteroides stercoris 1.01 | [1] 0.988 | Bacteroides uniformis 1.04 | [2] 1.02 | Clostridium difficile 1.05 | Collinsella aerofaciens 1.01

CCCCC(CC)CN1C(=O)C2C(C1=O)[C@H]1C=C[C@@H]2C1 (mixture of isomers)
inactive: Akkermansia muciniphila 1.11 | Bacteroides caccae 1 | Bacteroides clarus 1.03 | Bacteroides dorei 0.974 | Bacteroides stercoris 1.06 | [1] 0.985 | Bacteroides uniformis 0.972 | [2] 1.05 | Clostridium difficile 1.03 | Collinsella aerofaciens 1.12

CC(C)CCCCCCc1ccc(O)cc1
inactive: Akkermansia muciniphila 0.981 | Bacteroides caccae 1.03 | Bacteroides clarus 1.03 | Bacteroides dorei 1.01 | Bacteroides stercoris 0.923 | [1] 0.992 | Bacteroides uniformis 0.965 | [2] 1.03 | Clostridium difficile 1.07 | Collinsella aerofaciens 0.979

Clc1ccc(Sc2cc(Cl)c(Cl)cc2Cl)cc1
inactive: Akkermansia muciniphila 1.05 | Bacteroides caccae 0.943 | Bacteroides clarus 0.993 | Bacteroides dorei 1.04 | Bacteroides stercoris 0.985 | [1] 0.98 | Bacteroides uniformis 0.984 | [2] 0.986 | Clostridium difficile 1 | Collinsella aerofaciens 0.936

N#Cc1cc(Cl)c(O)c(Cl)c1
inactive: Akkermansia muciniphila 1.12 | Bacteroides caccae 1 | Bacteroides clarus 1 | Bacteroides dorei 0.982 | Bacteroides stercoris 0.935 | [1] 0.994 | Bacteroides uniformis 0.947 | [2] 1.03 | Clostridium difficile 0.997 | Collinsella aerofaciens 1

CCCCCCCCCCCC[N+](C)(C)Cc1ccc(CC)cc1.[Cl-]
active: Bacteroides caccae 0.0238 | Bacteroides clarus 0.234 | Bacteroides stercoris 0.00577 | [1] 0.00582 | Bacteroides uniformis 0.0211 | [2] 0.665 | Collinsella aerofaciens 0.502
inactive: Akkermansia muciniphila 0.765 | Bacteroides dorei 0.92 | Clostridium difficile 0.73

— the supplement of paper PMC12669032
